The source made the active and inactive calls.
Key:
Albumin (Bos taurus) = Albumin (Bos taurus) (UniProt P02769); test: bovine serum albumin binders on microarray, profiling panel, artefact control for SMM control protein annotation, biochemical, small-molecule microarray, Alexa647 label, 635/667 nm fluorescence (AID 1118); conditions: BSA-A647 binding, fluorescence 635 nm, higher = more signal;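 also: score merges 667 nm emission intensity and signal-to-noise per printed compound spot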
[1] = small-molecule microarray binders of probe aXIP, primary screen, biochemical, NeuroSMM set, 635/667 nm fluorescence (AID 1119); conditions: higher = more signal, called active from +8 up or from −8 down;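 also: probe is the protein aXip251-270 applied at 1 µg/mL to compound-printed slides; binding of probe to printed compounds measured as 667 nm fluorescence plus signal to noise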
[2] = small-molecule binders of probe aNOTCH3, primary screen, biochemical, small-molecule microarray, 635/667 nm fluorescence (AID 1120); conditions: higher = more signal;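 also: probe is a biotin-tagged antibody raised against NOTCH3 rather than NOTCH3 protein; score merges spot fluorescence near 667 nm with spot signal to noise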
[3] = small-molecule binders of probe aNOTCH2, primary screen, biochemical, small-molecule microarray, 635/667 nm fluorescence (AID 1121); conditions: higher = more signal;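 also: score merges feature fluorescence read at 667 nm with its signal to noise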
[4] = biological target: Carbonic anhydrase 2 (Homo sapiens) (UniProt P00918); test: CAII small-molecule binders, profiling panel, biochemical, small-molecule microarray, Alexa647-labelled CAII (AID 1122); conditions: CAII-A647 binding fluorescence, higher = more signal
[5] = COS7 lysate on small-molecule microarray, probe aHis, 635 nm (AID 1123); conditions: COS7 cell lysate, fluorescence, higher = more signal;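 also: z-score combines 667nm fluorescence intensity with signal-to-noise per printed compound spot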
[6] = compound binding in COS7 lysate, probe aLAP1, primary screen, cell lysate, small-molecule microarray (AID 1124); conditions: probe aLAP1, fluorescence, higher = more signal;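 also: lysate comes from COS7 cells expressing LAP1 and is applied at 0.3 µg/mL; score merges spot fluorescence near 667 nm with signal-to-noise over triplicate slides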
Sam68 (KHDRBS1) = test: Sam68 small-molecule binders, primary screen, biochemical, small-molecule microarray, 635 nm fluorescence (AID 1125); conditions: small-molecule microarray binding, higher = more signal;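 also: score merges 667 nm channel intensity with signal to noise over triplicate slides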
[7] = system: Chordin-like protein 2 (CHRDL2); test: CHRDL2 small-molecule binders, primary screen, biochemical, small-molecule microarray, 635 nm fluorescence (AID 1126); conditions: small-molecule microarray binding, fluorescence 635 nm; higher = more signal;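 also: printed compound slides probed with Chrdl2 protein at 4 µg/mL for 1 h at 4 C; score merges 667 nm emission intensity with signal to noise over three replicate slides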
[8] = biological target: Concanavalin-A (Canavalia ensiformis) (UniProt P02866); test: ConA small-molecule binders, primary screen, artefact control for SMM control protein annotation, biochemical, small-molecule microarray, Alexa647 label, 635 nm (AID 1127); conditions: ConA-A647 binding fluorescence, higher = more signal;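 also: z combines 667 nm emission intensity with signal-to-noise across three replicate slides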
Concanavalin-A (Canavalia ensiformis), sequence (P02866 whole entry, looked up): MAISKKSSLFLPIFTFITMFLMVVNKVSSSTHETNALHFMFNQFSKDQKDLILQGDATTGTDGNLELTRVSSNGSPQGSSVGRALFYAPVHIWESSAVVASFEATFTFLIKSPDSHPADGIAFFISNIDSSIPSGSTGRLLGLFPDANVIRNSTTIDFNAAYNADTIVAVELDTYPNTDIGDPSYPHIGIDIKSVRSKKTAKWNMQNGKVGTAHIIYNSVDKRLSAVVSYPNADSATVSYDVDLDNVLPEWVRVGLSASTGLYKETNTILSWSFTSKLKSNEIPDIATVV

Albumin (Bos taurus), sequence (P02769 whole entry, looked up): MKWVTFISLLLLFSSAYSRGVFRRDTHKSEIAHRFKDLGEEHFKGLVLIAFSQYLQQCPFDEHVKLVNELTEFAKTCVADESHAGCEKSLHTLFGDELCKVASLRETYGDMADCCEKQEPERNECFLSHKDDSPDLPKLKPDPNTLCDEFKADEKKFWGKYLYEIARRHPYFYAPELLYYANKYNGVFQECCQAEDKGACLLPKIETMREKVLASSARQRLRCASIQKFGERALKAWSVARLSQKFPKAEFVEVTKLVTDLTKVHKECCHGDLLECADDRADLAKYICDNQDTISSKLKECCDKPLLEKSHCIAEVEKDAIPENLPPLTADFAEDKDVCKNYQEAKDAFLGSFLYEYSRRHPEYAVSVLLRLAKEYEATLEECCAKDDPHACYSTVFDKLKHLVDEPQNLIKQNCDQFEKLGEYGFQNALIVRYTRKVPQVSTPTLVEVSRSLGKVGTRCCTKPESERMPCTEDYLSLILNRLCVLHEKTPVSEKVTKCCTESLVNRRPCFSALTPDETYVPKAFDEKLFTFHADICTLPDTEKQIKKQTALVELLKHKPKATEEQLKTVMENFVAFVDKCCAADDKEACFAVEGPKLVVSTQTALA

| Structure (SMILES) | composite z-score (Albumin (Bos taurus)) | composite Z-score [1] | composite z-score [2] | composite z-score [3] | composite z-score [4] | composite z-score [5] | composite z-score [6] | composite z-score (Sam68 (KHDRBS1)) | composite z-score [7] | composite z-score [8] |
| --- | --- | --- | --- | --- | --- | --- | --- | --- | --- | --- |
| COC(=O)C(CC#Cc1ccc2c(c1)[C@]1(C(=O)N2)[C@H](C(=O)O)[C@H]2C(=O)O[C@H](c3ccccc3)[C@H](c3ccccc3)N2[C@@H]1c1ccccc1OCCO)C(=O)OC | 0.788 | -0.051 (inactive) | 0.277 | 0.054 | 0.684 | 1.62 | 1.11 | 1.32 | 0.364 | 1.15 |
| O=c1cccc(-c2ccc(C(F)(F)F)cc2)o1 | -0.309 | -0.275 (inactive) | -0.122 | -0.11 | -0.14 | -0.89 | 0.0441 | -1.03 | -0.291 | -0.0038 |
| O=C(CCCCCCC(=O)Nc1ccccc1)N/N=C/c1ccccc1 | -0.4 | 0.0068 (inactive) | -0.154 | -0.144 | -0.251 | -0.591 | 0.212 | -0.731 | 0.358 | -0.434 |
| COc1ccc([Si](C)(C)[C@@H]2[C@@H](CCO)O[C@]3(C(=O)N(Cc4cccc(N5C(=O)c6ccccc6Oc6ccccc65)c4)c4ccccc43)[C@H]2C)cc1 | 0.326 | -0.0368 (inactive) | -0.157 | -0.0712 | 0.411 | 1.07 | 0.594 | 0.554 | -0.245 | 0.276 |
| COc1ccc(C(O)C2C=CC3C(=O)N(c4ccccc4)C(=O)C3N2Nc2ccc(C#N)cc2)c2ccccc12 (stereo not given) | 1.07 | 1.3 (inactive) | 0.0248 | 0.0847 | 0.734 | 2.48 | 0.537 | 1.28 | -0.32 | 1.22 |
| COCCOC(=O)N1C(=O)[C@@]2(c3cc(C#Cc4ccc(OC)cc4)ccc31)[C@H](C(=O)NC[C@H](O)c1ccccc1)[C@H]1C(=O)O[C@H](c3ccccc3)[C@H](c3ccccc3)N1[C@@H]2c1ccc(O)cc1 | 0.148 | 0.552 (inactive) | 0.236 | -0.154 | 0.441 | 1.7 | 1.48 | 1.29 | 0.806 | 1.16 |
| COCCCNC(=O)[C@]1(CCC(=O)OC(C)(C)C)N=C(c2ccc(OCCCO)cc2)O[C@@H]1c1ccccc1 | 0.968 | 0.977 (inactive) | 0.246 | 0.221 | 0.871 | 3.17 | 0.62 | 0.881 | -0.0833 | -0.354 |
| COc1ccc([Si](C)(C)[C@H]2[C@H](CCn3cc([C@H](O)c4ccccc4)nn3)O[C@@]3(C(=O)N(Cc4ccc(N5CCOC5=O)cc4)c4ccccc43)[C@@H]2C)cc1 | -0.397 | 0.486 (inactive) | -0.172 | -0.186 | -0.586 | -0.55 | -1.14 | -0.426 | -0.586 | -0.321 |
| C=CC[C@]1(C(=O)N(C)C)N=C(c2ccc(OCCCO)cc2)O[C@H]1c1ccccc1N=[N+]=[N-] | 1.07 | 0.298 (inactive) | 0.266 | 0.0805 | 0.489 | 2.81 | 0.55 | 1.3 | -0.811 | 0.877 |
| C[C@@H](OCc1ccccc1)C1NC(=O)[C@@]23C(=O)N[C@@H](Cc4ccccc4)C2[C@H](C)[C@@]2(C)O[C@H]2C3/C=C/C/C=C\CNC(=O)CNC1=O (stereo not given in full) | 0.651 | 0.536 (inactive) | -0.0647 | -0.133 | 0.721 | -0.282 | 0.234 | -1.28 | 0.0667 | -2.32 |
| CC=CC(O)C1C=CC2C(=O)N(c3ccccc3)C(=O)C2N1Nc1ccccc1 (stereo not given) | 0.867 | 0.454 (inactive) | 0.291 | 0.121 | 0.681 | 2.57 | 0.243 | 1.29 | 0.25 | 1.19 |
| C[N+](C)(C)CCCC[C@@H]1NC(=O)[C@@H]2C[C@H](C(=O)O)[C@H](c3ccc(O)cc3)N2C1=O | 0.594 | -0.238 (inactive) | -0.223 | -0.0798 | 0.381 | -0.555 | -0.534 | -2.19 | -0.827 | 0.0317 |
| [N-]=[N+]=NCc1ccccc1C[C@@]1(C(=O)NCCN2CCOCC2)N=C(c2ccc(OCCCO)cc2)O[C@@H]1c1ccccc1N=[N+]=[N-] | 0.678 | 0.653 (inactive) | 0.163 | -0.116 | 0.419 | 1.6 | 0.276 | 1.3 | -0.396 | 1.09 |
| COCCOC(=O)N1C(=O)[C@@]2(c3cc(C#CCC(C(=O)OC)C(=O)OC)ccc31)[C@H](c1ccc(OCCO)cc1)N1[C@H](c3ccccc3)[C@H](c3ccccc3)OC(=O)[C@H]1[C@@H]2C(=O)N1CCN(c2ncccn2)CC1 | 0.758 | -0.341 (inactive) | 0.196 | -0.14 | 0.35 | 2.33 | 0.265 | 1.29 | 0.293 | 1.1 |
| Cc1ccc(S[C@]2(C(=O)NC(C)C)CC(=O)N(C3Cc4ccccc4C3)[C@@H]2c2ccc(CO)cc2I)cc1 | -0.25 | 0.0777 (inactive) | -0.641 | -0.359 | 0.825 | 3.04 | 0.387 | 0.318 | 0.02 | -0.181 |
| O=C1C[C@]2(c3ccc([N+](=O)[O-])cc3)C(=O)N(Cc3ccccc3)c3cc(CO)ccc3[C@H]2N1CC12CC3CC(CC(C3)C1)C2 | -0.729 | -0.767 (inactive) | -0.356 | -0.207 | -0.406 | 0.284 | 1.66 | -1.26 | -1.27 | -1.73 |
| COc1ccccc1CN1C(=O)c2ccccc2[C@@H](C(=O)NC(C)C)[C@@H]1c1ccc(CO)cc1 | -0.374 | -0.0458 (inactive) | 0.338 | 0.103 | 0.535 | 2.32 | 1.03 | 1.33 | 0.565 | 1.16 |

| Structure (SMILES) | composite z-score (Albumin (Bos taurus)) | composite Z-score [1] | composite z-score [2] | composite z-score [3] | composite z-score [4] | composite z-score [5] | composite z-score [6] | composite z-score (Sam68 (KHDRBS1)) | composite z-score [7] | composite z-score [8] |
| --- | --- | --- | --- | --- | --- | --- | --- | --- | --- | --- |
| CCOC(=O)C[C@H]1[C@H](OC(=O)c2ccccc2-c2ccccc2)[C@@H](NC(=O)c2ccc3ccccc3n2)c2cc(OCCCO)ccc2N1C(=O)c1ccc2ccccc2n1 | 0.202 | -0.293 (inactive) | -0.0647 | -0.0626 | 0.0023 | 0.626 | -0.283 | 0.498 | 0.422 | 0.762 |
| C=C(CCCC)C(=O)CC[C@@H](OC(=O)c1cccnc1)c1ccccc1OCCO | -0.326 | 0.589 (inactive) | 0.1 | -0.0804 | 0.406 | -0.256 | 0.377 | 0.44 | 0.515 | -1.51 |
| C=CCNC(=O)[C@@H]1[C@H]2C(=O)O[C@H](c3ccccc3)[C@H](c3ccccc3)N2[C@H](c2ccccc2OCCO)[C@@]12C(=O)N(C(=O)OCCOC)c1ccc(C#CC3=CCCCC3)cc12 | 0.706 | 2.45 (inactive) | -0.0699 | -0.0664 | 0.467 | 1.76 | -0.218 | 1.28 | 0.741 | 1.12 |
| CC[C@H]1C2=C3C(CC[C@H]4C(OCc5ccc(F)cc5C(F)(F)F)OC[C@](C)([C@@H]34)N(C(=O)OC(C)(C)C)C2)C2COC(=O)OCC21 (stereo not given in full) | 0.911 | 0.572 (inactive) | 0.367 | 0.0755 | 0.578 | 2.62 | 0.494 | 1.32 | -1.64 | 0.994 |
| CN(C)CCCNC(=O)[C@@H]1c2ccccc2C(=O)N(Cc2ccc(OC(F)(F)F)cc2)[C@H]1c1ccc(CO)cc1 | -0.298 | 0.729 (inactive) | 0.0469 | -0.115 | 0.398 | 1.4 | 0.602 | 1.26 | 0.151 | 0.675 |
| COCCOC(=O)N1C(=O)[C@@]2(c3cc(C#Cc4ccc(OC)cc4)ccc31)[C@H](C(=O)N1CCCCCCC1)[C@H]1C(=O)O[C@H](c3ccccc3)[C@H](c3ccccc3)N1[C@@H]2c1ccc(O)cc1 | -0.617 | 0.527 (inactive) | 0.807 | 0.0137 | 0.168 | 0.234 | 0.421 | 1.15 | 0.643 | 0.692 |
| COC(=O)[C@@]1(Cc2ccccc2)[C@H]2c3cc(C(=O)N4CCCC4)n(C[C@H](O)CO)c3C[C@H]2CN1C(=O)c1ccccc1 | 0.659 | -0.164 (inactive) | 0.152 | 0.0837 | 0.907 | 1.79 | 0.288 | 0.18 | -1.34 | -0.311 |
| C=C(/C=C/CNS(=O)(=O)c1ccc(C)cc1)[C@H](O)[C@H]1CCCN1S(=O)(=O)c1ccccc1[N+](=O)[O-] | 0.699 | -0.327 (inactive) | -0.0932 | -0.138 | 0.305 | 0.0646 | 0.394 | 0.0808 | 0.547 | 0.0635 |
| CN1C(=O)C2C=CC(C(O)c3c(F)cccc3Cl)N(Nc3ccccc3)C2C1=O (stereo not given) | 0.956 | -0.263 (inactive) | 0.291 | 0.0177 | 0.396 | 2.84 | 0.73 | 0.895 | 0.298 | 1.18 |
| COCC(=C=CC[C@H](O)c1ccc(OCCO)cc1)C[C@H](O)COCc1ccccc1 | 0.589 | 0.0082 (inactive) | -0.123 | -0.14 | 0.561 | 1.07 | 0.476 | 0.703 | 0.538 | 0.654 |
| O=c1cccc(-c2cccc(Cl)c2)o1 | 0.271 | 1.25 (inactive) | -0.0164 | -0.161 | -0.0655 | 0.043 | 0.275 | 0.159 | 0.0809 | 0.164 |
| CN(C)C(=O)[C@@]1(Cc2ccccc2N=[N+]=[N-])COC(c2ccc(OCCCO)cc2)=N1 | 0.623 | 1.69 (inactive) | 0.12 | -0.268 | 0.71 | 1.89 | 0.0648 | 0.905 | 0.118 | 1.12 |
| C=C(COC)/C(=C/C[C@@H](OC(=O)c1ccncc1)c1ccc(OCCO)cc1)c1cnc2ccccc2c1 | 0.646 | -0.41 (inactive) | 0.321 | -0.0804 | 0.854 | 0.514 | 0.39 | 1.31 | 1.53 | 1.15 |
| Cc1ccc(S[C@]2(C(=O)O)CC(=O)N(Cc3ccccc3Cl)[C@@H]2c2ccc(CO)cc2)cc1 | 0.489 | -0.173 (inactive) | -0.159 | -0.0519 | 0.75 | 1.72 | 0.591 | -0.503 | -0.828 | -0.503 |
| CC(=O)N1Cc2ccccc2C[C@]2(N=C(c3ccc(OCCCO)cc3)O[C@@H]2c2ccccc2)C1=O | -0.569 | 0.581 (inactive) | 0.0242 | -0.0424 | 0.552 | 2.87 | 0.451 | 1.3 | 0.15 | 1.13 |
| COC(=O)[C@@]1(Cc2ccc(F)cc2)[C@H]2c3cc(C(=O)N4CCCC4)n(CCF)c3C[C@H]2CN1C(=O)c1ccccc1 | 1.09 | 0.803 (inactive) | 1.82 | 0.948 | 0.811 | 3.46 | 0.829 | 0.37 | 0.294 | 0.857 |

From PubChem BioAssay
